# GLP-1R inv ag: GLP-1 receptor (human) inverse agonism; HEK293 GLP-1R CRE-luciferase, luminescence, 24 h; GLP-1R form is constitutively active; P43220; 410,000 compounds, 1.6% hits; Potency, µM (doses to about 38.3 µM), usual class: inhibitors; further: nearly all actives have a fitted effect of over 55% in size
#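 Stable HEK293 clone (constitutively active GLP-1R + cAMP-response luciferase); 200 cells/uL plated, 12 h pre-culture, compound 24 hr, 37 deg C/5% CO2; detection reagent 12 min RT; luminescence.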
# PTHR1 ag: activates the human parathyroid hormone receptor PTHR1. Q03431. HEK293 GP2 PTHR1 cells, GloSensor cAMP luminescence, 1 h. Potency, µM (top dose mostly 115 µM), usual class: activators. 410,000 compounds, 0.075% hits; further: nearly all actives have a fitted effect of over 55% in size
# Target sequence (Q03431 whole entry, looked up): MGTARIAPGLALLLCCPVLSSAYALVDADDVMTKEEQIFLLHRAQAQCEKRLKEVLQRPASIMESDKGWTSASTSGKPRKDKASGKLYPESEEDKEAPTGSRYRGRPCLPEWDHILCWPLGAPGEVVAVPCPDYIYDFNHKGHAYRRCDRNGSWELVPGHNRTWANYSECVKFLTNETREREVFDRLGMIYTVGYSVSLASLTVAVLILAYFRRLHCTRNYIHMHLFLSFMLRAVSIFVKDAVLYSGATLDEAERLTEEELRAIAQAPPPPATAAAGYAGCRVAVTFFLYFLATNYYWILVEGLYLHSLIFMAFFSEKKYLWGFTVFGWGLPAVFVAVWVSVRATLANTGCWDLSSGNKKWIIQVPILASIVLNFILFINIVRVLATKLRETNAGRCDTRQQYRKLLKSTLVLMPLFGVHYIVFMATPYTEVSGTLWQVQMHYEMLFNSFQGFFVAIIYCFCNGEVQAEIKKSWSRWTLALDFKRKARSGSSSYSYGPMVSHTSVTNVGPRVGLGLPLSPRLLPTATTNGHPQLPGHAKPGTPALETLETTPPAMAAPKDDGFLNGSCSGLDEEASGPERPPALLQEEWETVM
#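 HEK-293-derived GP2 cells expressing PTHR1 and a GloSensor cAMP reporter, 3,000/well, plated overnight, given luciferin plus IBMX (each 0.5 mM as added) for 1 h at 37 °C, then compound for 1 h at 37 °C. Luminescence was read after 15 min at room temperature.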
# GLP-1R agonist: activates the human GLP-1 receptor; P43220; HEK293 GLP-1R CRE-luciferase, luminescence, 4-6 h; cells express a hypersensitive GLP-1R form; Potency, µM (doses to about 45.6 µM), hits mostly activators; 380,000 compounds, 0.007% hits; AID 624172
# LDHA block: blocks human lactate dehydrogenase A. P00338. purified LDHA, NADH/diaphorase-resazurin fluorescence; stronger effect = lower value. activity change, % (values are at about 110 or 230 µM). 480,000 compounds, 0.15% hits. AID 1347041; in the data active means activity change below about -30%; inconclusive means mostly about -25% to -30%
#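 Enzyme activity of human lactate dehydrogenase 5 (2 nM; 0.06 mM NADH, 0.2 mM pyruvate, 5 min, RT) is measured via a resazurin/diaphorase fluorescence readout of residual NADH.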
# HEK293 tox: cytotoxic in the GLP-1 receptor inverse agonist counter-screen | HEK293 cAMP-luciferase reporter cells, luminescence, 24 h | Potency, µM (top dose mostly 38.3 µM), actives largely listed as inhibitors | 410,000 compounds, 0.13% hits | AID 624418;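 further: loss of luciferase light is scored as toxicity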
#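 1536-well qHTS counterscreen of the MLSMR; 200 cells/uL, 12 h pre-incubation, 23 nL cpd, 24 h at 37 deg C 5% CO2, luciferase detection reagent, 12 min RT, luminescence. Inhibition = undesired.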
# mIDH1 inhibitor: inhibitors of human mutant IDH1 R132H; AID 602179; Potency, µM (titrated, usually from 76.6 µM), most hits filed as inhibitors; IDH1-R132H enzyme, NADPH consumption, diaphorase/resazurin fluorescence; 390,000 compounds, 0.093% hits; O75874; further: nearly all actives have a fitted effect of over 65% in size
#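 IDH1-R132H (0.5 ug/mL dispensed) in pH 7.5 Tris buffer was preincubated 30 min with compound, then given a substrate mix of 0.016 mM NADPH and 2 mM alpha-KG for 80 min at room temperature; remaining NADPH was read by diaphorase/resazurin fluorescence.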
# Numbers stand for hits; - = inactive; ? = inconclusive; . = not tested or not shown. Sampled rows, rich in hits. Any-hit rate of the full collection: about 1.7%. Unless noted, the call rests on the fitted dose curve; in most records, active means well fitted curve in the direction sought with a large enough effect; inconclusive means small, poorly fitted or top-dose-only effect, or another doubt; inactive means no such curve, though single readings can be large; an effect the other way counts as inactive or inconclusive.
SMILES,GLP-1R inv ag,PTHR1 ag,GLP-1R agonist,LDHA block,HEK293 tox,mIDH1 inhibitor
CCCOc1ccc2c(c1)C(=NN=C(N)N)c1cc(OCCC)ccc1-2,1.8µM,-,-,-,?,-
Cc1ccc(Nc2ccc(N3CCN(S(=O)(=O)c4ccc(C)cc4)CC3)nn2)cc1,.,.,.,-,.,.
CN1CCc2c(sc3c2C(=O)NC(c2cn(Cc4ccccc4)c4ccccc24)N3)C1 (stereo unspecified),4µM,-,-,-,-,-
COc1cccc(N2CCN(c3ncnc4c3[nH]c3ccc(F)cc34)CC2C)c1 (stereo unspecified),?,-,-,-,3.2µM,-
CSc1ccc(/C=C/C(=O)c2cc3cc(Cl)ccc3oc2=O)cc1,.,.,.,-,.,.
ON=Cc1ccnc2ccccc12,-,-,-,-,-,-
NC(=O)c1cc(Cc2ccccc2)sc1NC(=O)c1ccccc1,.,.,.,-,.,.
COc1ccccc1/C=C/C1(C(=O)NC2CCCC2)CC(=O)N1c1ccccc1 (stereo unspecified),3.16µM,-,-,-,-,-
Cc1sc(-c2cc3c([nH]c2=O)CC(c2ccccc2)CC3=O)nc1-c1ccc(Cl)cc1 (stereo unspecified),1.26µM,-,.,-,?,-
CC(=O)N1CCN(Cc2nc(C(c3ccccc3)c3ccccc3)no2)CC1,-,-,-,-,-,-
COc1cccc(-c2ccc(-c3noc(-c4ccncc4)n3)c(OC)n2)c1,.,.,.,-,.,.
O=C(c1ccc(F)c(F)c1)N(Cc1ccco1)C1CC1,.,.,.,-,.,.
CCOC(=O)Cc1csc(NC(=O)CSc2nnnn2-c2ccc(C)cc2C)n1,6.3µM,-,-,-,-,-
CC1CCC(C)[S+]1c1cc(O)ccc1O (stereo unspecified),.,.,.,-,.,.
O=C(c1ccc(C2SCCS2)cc1)N1CCN(Cc2ccccc2)CC1,.,.,.,-,.,.
C=CCN1C(=O)C2(c3ccccc31)C1CCCC=C1C(C#N)=C(N)C2(C#N)C#N (stereo unspecified),4.5µM,-,-,-,-,-
CCN(CC)CCNC(=O)c1ccc(NC(=O)c2cn(-c3ccc(F)cc3)nc2-c2cccc(OC)c2)cc1,8.9µM,-,-,-,?,-
CCOC(=O)C1CCC(CN(Cc2ccc(OC)cc2)S(=O)(=O)c2ccc(F)c(C(=O)Nc3cc(Cl)ccc3OC)c2)CC1 (stereo unspecified),?,-,.,-,-,-
Cc1cc(Nc2cccc(Cl)c2)nc2ccc(NC(=O)Cc3cccc(C(F)(F)F)c3)cc12,4µM,-,-,-,?,-
Cc1cc(C)c(C(=O)NC2CC(C)(C)Cc3c2cnn3-c2ccccc2)o1 (stereo unspecified),10µM,-,-,-,-,-
Oc1ccc(COCc2ccccc2)c2cccnc12,10µM,-,-,-,-,-
Cc1ccc(-n2ncc3c(NC4CCCCCC4)ncnc32)cc1,4.5µM,-,.,-,-,-
c1ccc(-c2csc3ncnc(N4CCOCC4)c23)cc1,-,-,-,-,-,-
O=C(NCc1ccc(F)cc1)c1ccc(Nc2ncc(-c3cccc(F)c3)cn2)cc1,.,.,.,-,.,.
Cc1ccc(C2CC(=O)NC(SCc3ccccc3)=C2C#N)cc1 (stereo unspecified),8.9µM,-,-,-,-,-
SMILES,GLP-1R inv ag,PTHR1 ag,GLP-1R agonist,LDHA block,HEK293 tox,mIDH1 inhibitor
CC(C(=O)NC1(C#N)CCCCC1)N(C)Cc1ccc(C(F)(F)F)cc1 (stereo unspecified),.,.,.,-,.,.
CC(NC(=O)C(Cc1ccccc1)n1cccc1)c1ccccc1 (stereo unspecified),11.2µM,-,-,-,-,-
CCNC(=S)N/N=C/c1cccc(OCc2c(F)cccc2Cl)c1,10µM,-,-,-,?,-
COc1ccc(CN2CCN(C(=O)CC(C)C)CC2)cc1Br,-,-,-,-,-,-
Cc1ccc2sc(N(CCCN(C)C)C(=O)c3ccc(S(=O)(=O)N4CCOCC4)cc3)nc2c1C,10µM,-,-,-,-,-
O=C(Nc1cccc(Cl)c1)c1cc(N=Nc2ccc([N+](=O)[O-])cc2Cl)ccc1O,-,-,-,-46.3,-,-
Cc1cc(C)n(-c2ccc(C(=O)OCC(=O)NC(=O)NC3CCCC3)cc2)n1,.,.,.,-,.,.
Cc1[nH]c2ccccc2c1C(=O)CN1C(=O)NC(C)(c2ccc(Cl)cc2Cl)C1=O (stereo unspecified),13µM,-,-,-,?,-
Clc1ccc(C(c2ccccc2)c2c[nH]c3ccccc23)s1 (stereo unspecified),?,-,-,-,-,-
Cc1cc(Nc2cccc(C(F)(F)F)c2)nc2ccc(NC(=O)c3cccc(Cl)c3)cc12,2.8µM,-,-,-,?,-
CCOC(=O)C1C(=O)C=C(c2ccc(C)cc2)CC1c1ccc([N+](=O)[O-])cc1 (stereo unspecified),10µM,-,-,-,-,-
CCCN(CCC)CCCNC(=O)c1cc2c(-c3ccc(Cl)cc3)nn(C)c2s1,-,?,.,-,-,-
CC(=O)Nc1cccc(-c2nc3cc(Cl)ccc3o2)c1,.,.,.,-,.,.
Cc1sc2ncn(CCn3cnc4sc(C)c(C)c4c3=O)c(=O)c2c1C,5µM,-,-,-,-,-
O=Cc1cccn1-c1cccc(Cl)c1,.,.,.,-,.,.
COc1ccc2c(C)c(CCC(=O)Nc3ccc(F)c(F)c3)c(=O)oc2c1,.,.,.,-,.,.
O=C(OCCOc1ccccc1)c1ccccc1C(=O)c1ccc(Cl)cc1,.,.,.,-,.,.
Cc1cccc(CN2CCCN(c3cccc(C(=O)N4CCN(c5ccccc5)CC4)c3)C2=O)c1,.,.,.,-,.,.
Fc1ccc(F)c(Nc2c3c(nc4ccc(Cl)cc24)CCC3)c1,?,-,-,-,-,?
O=C(N/N=C/c1ccc([N+](=O)[O-])s1)c1ccccc1,-,-,-,-63,-,-
CCCCCc1ccc(OCCCC[n+]2ccccc2)c(CCCCC)c1,6.3µM,-,-,-,?,-
COCCn1cnnc1SCc1ccc(OC)c(F)c1,.,.,.,-,.,.
CC(C)CN(CC(C)C)C(=O)Nc1ccccc1F,8.9µM,-,-,-,-,-
Cc1ccc(C2C(C=Nc3c(C)n(C)n(-c4ccccc4)c3=O)=C(c3ccccc3)Oc3ccccc32)cc1 (stereo unspecified),4µM,-,-,-,-,-
Cc1noc(C)c1CSCC(=O)Nc1cc(Cl)ccc1N1CCCCC1,11µM,-,-,-,-,-
Cc1cccc(C)c1OC(=O)CCN1C(=O)C2C3C=CC(C4CC34)C2C1=O (stereo unspecified),7.1µM,-,-,-,-,-

# Bioassay records: PubChem, National Center for Advancing Translational Sciences (NCATS)
